40 sequences from the supplement of paper PMC6555819 can be followed below.

The subject of the first assay is PPARg:RXRa (NR concentration 180 nM, RXRa partner concentration 90 nM). Put plainly: PBM binding z-score (relative to random genomic background probes); higher = stronger binding; sequences stand for … in GC…GCGATTGACAGCGTAGAATGAAGG
An outline of the steps: (§1)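 Antibodies against each partner of ligand-free nuclear receptor dimers (one per run) detected binding on custom Agilent 4×180K protein-binding microarrays after 1 h incubation. The double-stranded probes had 34-nt variable regions carrying direct-repeat seeds, single-nucleotide variants, half-site ablations and random human genomic background sequences. Binding z-scores, from regression-normalized fluorescence, use the random background probes as reference.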
Sequence ATATGTAGGTTAGCTGTGGTCATTCAGACTAGGC showed a PBM binding z-score of 3.3.
Same read-out and setting: the value for TCTCGGAGGACACGAAAGGTCAGCGCTCGACATC was 1.58; that for TCCTGTAGATCAAAGGTTAAGAAAGCCGAAGCCT was 7.57.
Regarding TCTAGTTGGTCGAAGGTCACACACTCGAAATGCG, the PBM binding z-score came to 7.43.
TCATATAGGTAAAGGTGAAAGTCGAACGATATGA registered a PBM binding z-score of 4.01.
In turn, TAGCCTAGGTCATTCATGGGCCAGTATAGAAAGC showed a PBM binding z-score of 2.02.
On the same count and under the same terms, in the case of AGAATGAGCTTATACGTAGATCAGGGAAGAAAGT it was 0.415.
The same measure, in the same setting: the value for GCGACTGGGGCAAAGCAGGTTACCATAAGGTTGG was 1.19; that for ACTAGTTTGTCAGCTGAGGTCACACACAATTCGG was 1.49; that for ATACCAAGGTGTTCGTGAGGTCGTTGATACTAAC was 0.117.
Sequence CCAGACAGGTGAAAGGTAAGTCAGTCTGGTACGC returned a PBM binding z-score of 4.52.
As for AGAATGAGGTTATACGTATATCAGGGAAGAAAGT, the PBM binding z-score was found to be 2.58.
Same read-out and setting: in the case of GCTATTAGTTGAAAGGGCTACCGAATGATTCTCG it was 0.531; in that of CCTACTGGGCCAAAGGTCATTGTTTCCAATGCTC, 11.7; in that of GCTAGCAGGCCATTTGGGTCTCTCAATGACGGGC, -0.0162.
For TCGAGTAGGTTAGTTGGGGCATTCAGCCAACATA, the PBM binding z-score is -0.334.
Still for that read-out and setting: in the case of AATACAGGGCCACTAGGCCAGAGTAGGTACGAAT it was 1.13.
Still for that read-out and setting: in the case of ATACGTAGGTTAGCTGGGGTCATTCAGACTAGGC it was 1.72; in that of GCTAGTTGGCCAGTAAAAGGTCACACACCGGTCG, 1.91.
Still for that read-out and setting: the value for TGTCAAAGTTCAGAGGTAACGTAAGTATCCACAC was 6.27; that for ATCTCTAGGTCAGACTCAGTTCAGTGAAGAACGC was 3.02; that for TCACATAGGTAAAAGGTGAAAGTCGGTGTGGTAA was 5.76.
Turning to TCTTGTAGATGAATAGAGGTTAAGAAAGTGCGCT, the PBM binding z-score was 0.366.
The same measure, in the same setting: the value for AGAATTAGGTTACCAAAGATCAGGGAAACGCTTG was 3.46; that for ATCTCTAAGTAAAGTTCAGTGAAAGATCGATAGA was 1.4.
AATAGAGGGTCACTAGGCCAGAGTAGGTACGAAT yielded a PBM binding z-score of 6.44.
AGAACGAGGGCACGCTGATTTGATAGCAGAGTAG yielded a PBM binding z-score of 2.24.
In turn, GGAACGAGGGCAAGTTGATGGCAGAGTTTGATGG came in with a PBM binding z-score of 0.994.
Same read-out and setting: the value for CCTAGTTGGTCAATGTCACACACGCTATAGGTAC was 1.17.
For the sequence TCATTTAGGTAATACAGGTGAAAGTCGGCATCTA, the PBM binding z-score was 0.962.
The same measure, in the same setting: in the case of CCTTACGGGTTACTGACAGGTTATAGCATTTGGA it was 0.373; in that of ACTATTCGTTGACTTAGGGCAACCGATACGACGC, 0.87; in that of ACCTCTAGGTAAGACTCAGTTCAGTGAAGAACGC, 0.0418.
Same read-out and setting: in the case of CGTCCAAGGTCAATGCTAGGTCAGTGAAAGCATT it was 4.02.
In the case of ACTATTAGTTGAGACGAGGGCAACCGCTAGGTTG, the PBM binding z-score was 0.327.
Same read-out and setting: in the case of TCTTGTAGATCAAAAGAGGTTAAGAAAGTGCGCT it was -0.0297; in that of CGAACGAGGGCATGAGTTGAGAGCAAATGCCGAT, 1.42; in that of GCTATTAGTTGAAAGGGCAACCAAATGATTCTCG, 2.73.
Same read-out and setting: in the case of CAAACTAGGTCAAAGGTCAAAGGCGAGCCAACCA it was 14.2; in that of GCTTGTAGATCAACGTTAAGAAAGACTAAGCTAA, 0.13.

In the next assay the test system is PPARg:RXRa 270nM:90nM, anti-RXR (NR concentration 270 nM, RXRa partner concentration 90 nM). The description is as above. An outline of the steps:
as §1
ATATGTAGGTTAGCTGTGGTCATTCAGACTAGGC: the PBM binding z-score came to 2.79.
In turn, TCTCGGAGGACACGAAAGGTCAGCGCTCGACATC showed a PBM binding z-score of 3.31.
TCCTGTAGATCAAAGGTTAAGAAAGCCGAAGCCT returned a PBM binding z-score of 7.55.
TCTAGTTGGTCGAAGGTCACACACTCGAAATGCG had a PBM binding z-score of 7.58.
On the same count and under the same terms, the value for TCATATAGGTAAAGGTGAAAGTCGAACGATATGA was 4.55.
Same read-out and setting: the value for TAGCCTAGGTCATTCATGGGCCAGTATAGAAAGC was 2.1; that for AGAATGAGCTTATACGTAGATCAGGGAAGAAAGT was -0.614.
The sequence GCGACTGGGGCAAAGCAGGTTACCATAAGGTTGG yielded a PBM binding z-score of 1.12.
Take ACTAGTTTGTCAGCTGAGGTCACACACAATTCGG: the PBM binding z-score amounted to 2.21.
The same measure, in the same setting: the value for ATACCAAGGTGTTCGTGAGGTCGTTGATACTAAC was 0.343.
Same read-out and setting: in the case of CCAGACAGGTGAAAGGTAAGTCAGTCTGGTACGC it was 5.14; in that of AGAATGAGGTTATACGTATATCAGGGAAGAAAGT, 2.29.
Same read-out and setting: the value for GCTATTAGTTGAAAGGGCTACCGAATGATTCTCG was 1.52.
With CCTACTGGGCCAAAGGTCATTGTTTCCAATGCTC, the PBM binding z-score was found to be 10.6.
With GCTAGCAGGCCATTTGGGTCTCTCAATGACGGGC, the PBM binding z-score is -0.509.
Still for that read-out and setting: in the case of TCGAGTAGGTTAGTTGGGGCATTCAGCCAACATA it was 0.635; in that of AATACAGGGCCACTAGGCCAGAGTAGGTACGAAT, 0.532.
The same measure, in the same setting: the value for ATACGTAGGTTAGCTGGGGTCATTCAGACTAGGC was 2.91; that for GCTAGTTGGCCAGTAAAAGGTCACACACCGGTCG was 3.48; that for TGTCAAAGTTCAGAGGTAACGTAAGTATCCACAC was 6.33.
Same read-out and setting: in the case of ATCTCTAGGTCAGACTCAGTTCAGTGAAGAACGC it was 2.96; in that of TCACATAGGTAAAAGGTGAAAGTCGGTGTGGTAA, 6.66.
Consider TCTTGTAGATGAATAGAGGTTAAGAAAGTGCGCT, for which the PBM binding z-score was 2.17.
The same measure, in the same setting: the value for AGAATTAGGTTACCAAAGATCAGGGAAACGCTTG was 3.45; that for ATCTCTAAGTAAAGTTCAGTGAAAGATCGATAGA was 2.92.
Still for that read-out and setting: in the case of AATAGAGGGTCACTAGGCCAGAGTAGGTACGAAT it was 5.59.
Still for that read-out and setting: the value for AGAACGAGGGCACGCTGATTTGATAGCAGAGTAG was 1.79.
Sequence GGAACGAGGGCAAGTTGATGGCAGAGTTTGATGG returned a PBM binding z-score of 0.903.
Still for that read-out and setting: the value for CCTAGTTGGTCAATGTCACACACGCTATAGGTAC was 0.745; that for TCATTTAGGTAATACAGGTGAAAGTCGGCATCTA was 2.92.
The same measure, in the same setting: the value for CCTTACGGGTTACTGACAGGTTATAGCATTTGGA was 1.24; that for ACTATTCGTTGACTTAGGGCAACCGATACGACGC was -0.0902.
Same read-out and setting: the value for ACCTCTAGGTAAGACTCAGTTCAGTGAAGAACGC was 0.031; that for CGTCCAAGGTCAATGCTAGGTCAGTGAAAGCATT was 4.74.
ACTATTAGTTGAGACGAGGGCAACCGCTAGGTTG yielded a PBM binding z-score of 0.207.
Still for that read-out and setting: in the case of TCTTGTAGATCAAAAGAGGTTAAGAAAGTGCGCT it was 1.59.
On the same count and under the same terms, in the case of CGAACGAGGGCATGAGTTGAGAGCAAATGCCGAT it was 1.4; in that of GCTATTAGTTGAAAGGGCAACCAAATGATTCTCG, 4.6; in that of CAAACTAGGTCAAAGGTCAAAGGCGAGCCAACCA, 11.5.
On the same count and under the same terms, in the case of GCTTGTAGATCAACGTTAAGAAAGACTAAGCTAA it was -0.0429.
